This is part of a sample that, as a whole, favours compounds with a hit. Of some 83,000 tested, about 20% had one in any assay.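 Method: cells in 96-well plates; compound added at one concentration; 48 h incubation; percent growth measured; values under 10 scored active.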 Calls of active or inactive are those of the source.
What was measured:
Experiment in all cases: NCI-60 one-dose screen, 48 h (100 = growth as untreated, 0 = no growth, -100 = all killed)
Conditions in all cases: 10 µM unless noted
HCT-15 colon = test system: HCT-15 colon
HT29 colon = test system: HT29 colon
SNB-75 CNS = test system: SNB-75 CNS
SNB-19 CNS = test system: SNB-19 CNS
U251 CNS = test system: U251 CNS
PC-3 prostate = test system: PC-3 prostate
SK-MEL-5 melanoma = test system: SK-MEL-5 melanoma
UACC-62 melanoma = test system: UACC-62 melanoma
LOX IMVI melanoma = test system: LOX IMVI melanoma
SK-MEL-28 melanoma = test system: SK-MEL-28 melanoma

Measured: growth

C#Cc1cc(C(=O)Nc2ccc(CNCCN3CCOCC3)c(C(F)(F)F)c2)ccc1C
active: LOX IMVI melanoma 1.04%
inactive: HCT-15 colon 88% | HT29 colon 68.8% | SNB-75 CNS 76% | SNB-19 CNS 96.1% | U251 CNS 80.7% | PC-3 prostate 89.3% | SK-MEL-5 melanoma 94.2% | UACC-62 melanoma 93.9% | SK-MEL-28 melanoma 93.6%

C#Cc1nc(C(=O)NCCCCCCC(=O)NO)cs1
active: HT29 colon 5.53% | SNB-75 CNS -65.2% | U251 CNS 6.04% | SK-MEL-5 melanoma -55.9% | UACC-62 melanoma -63.1% | LOX IMVI melanoma -84.6% | SK-MEL-28 melanoma -53.1%
inactive: HCT-15 colon 41.3% | SNB-19 CNS 30.6% | PC-3 prostate 14.3%

Cc1csc(/N=C(N)/N=C(\N)c2cccc(C#N)c2)n1
inactive: HCT-15 colon 39.3% | HT29 colon 62.4% | SNB-75 CNS 59.5% | SNB-19 CNS 72.3% | U251 CNS 64.7% | PC-3 prostate 77.4% | SK-MEL-5 melanoma 85.7% | UACC-62 melanoma 52.1% | LOX IMVI melanoma 78.1% | SK-MEL-28 melanoma 74.6%

COC(=O)c1ccc(NC2=C(Cl)C(=O)c3nc(C)ccc3C2=O)cc1
inactive: HCT-15 colon 22.7% | HT29 colon 90.5% | SNB-75 CNS 106% | SNB-19 CNS 61.9% | U251 CNS 46.9% | PC-3 prostate 57.3% | SK-MEL-5 melanoma 68.4% | UACC-62 melanoma 68.5% | LOX IMVI melanoma 45.1% | SK-MEL-28 melanoma 75.4%

CC[C@H](CC[C@@H](C)[C@H]1CC[C@H]2[C@@H]3CC(=O)C4=CC(=O)/C(=C/c5ccc([N+](=O)[O-])cc5)C[C@]4(C)[C@H]3CC[C@]12C)C(C)C
inactive: HCT-15 colon 96.9% | HT29 colon 104% | SNB-75 CNS 96.1% | SNB-19 CNS 102% | U251 CNS 100% | PC-3 prostate 94.8% | SK-MEL-5 melanoma 96.7% | UACC-62 melanoma 90.2% | LOX IMVI melanoma 107% | SK-MEL-28 melanoma 104%

COc1cc(C(=O)c2cc(C(C)=O)c3cccc(C)n23)cc(OC)c1OC
active: HT29 colon 8.74% | SNB-75 CNS 5.39%
inactive: HCT-15 colon 17.9% | SNB-19 CNS 39.8% | U251 CNS 30.9% | PC-3 prostate 55.7% | SK-MEL-5 melanoma 33.3% | UACC-62 melanoma 23.3% | LOX IMVI melanoma 39.2% | SK-MEL-28 melanoma 61.8%

O=C(/C=C/c1csc(Br)n1)NO
inactive: HCT-15 colon 49% | HT29 colon 11.3% | SNB-19 CNS 38.5% | U251 CNS 31.4% | PC-3 prostate 44.3% | SK-MEL-28 melanoma 33.4%
active: SNB-75 CNS 9.37% | SK-MEL-5 melanoma -33.1% | UACC-62 melanoma -2.56% | LOX IMVI melanoma -13.8%

Cc1csc(/N=C(N)/N=C(\N)c2cccnc2)n1
inactive: HCT-15 colon 42.7% | HT29 colon 59% | SNB-75 CNS 41.7% | SNB-19 CNS 69.4% | U251 CNS 76.5% | PC-3 prostate 69.2% | SK-MEL-5 melanoma 80.3% | UACC-62 melanoma 40.2% | LOX IMVI melanoma 74.7% | SK-MEL-28 melanoma 65.3%

COc1ccc([C@H]2C(=O)N(c3cc(OC)c(OC)c(OC)c3)[C@@H]2c2ccc(OC)c(O)c2)cc1
active: HCT-15 colon 9.51% | HT29 colon -3.08% | SK-MEL-5 melanoma -23%
inactive: SNB-75 CNS 40.2% | SNB-19 CNS 28.3% | U251 CNS 15.7% | PC-3 prostate 20.9% | UACC-62 melanoma 33.1% | LOX IMVI melanoma 13.1% | SK-MEL-28 melanoma 63.7%

Cc1ncn(-c2ccc(/C=N/Nc3ccnc4cc(Cl)ccc34)cc2)c1C
active: HCT-15 colon -59.4% | HT29 colon -77.5% | SNB-75 CNS -24.2% | U251 CNS -81.7% | PC-3 prostate -21.3% | SK-MEL-5 melanoma -19.7% | UACC-62 melanoma -74.4% | LOX IMVI melanoma -88.9% | SK-MEL-28 melanoma -79.3%
inactive: SNB-19 CNS 42.3%

CN1CCN(CCCCCC(=O)Nc2nc(-c3cccc(NS(=O)(=O)c4cccc5c(N(C)C)cccc45)c3)cs2)CC1
active: LOX IMVI melanoma -84.8% | SK-MEL-28 melanoma -61.1%
inactive: HCT-15 colon 23.1% | HT29 colon 15.8% | SNB-75 CNS 76.7% | SNB-19 CNS 83.7% | U251 CNS 65% | PC-3 prostate 67.4% | SK-MEL-5 melanoma 71% | UACC-62 melanoma 83.2%

CC1CCN(CC(=O)Nn2c(COc3ccccc3)nc3ccccc3c2=O)CC1
inactive: HCT-15 colon 56% | HT29 colon 73.1% | SNB-75 CNS 72.6% | SNB-19 CNS 86.4% | U251 CNS 81.4% | PC-3 prostate 94.3% | SK-MEL-5 melanoma 82.9% | UACC-62 melanoma 69.3% | LOX IMVI melanoma 85.3% | SK-MEL-28 melanoma 92.8%

CCCCCC[n+]1ccc(SCC(=O)n2ccc3ccccc32)c2ccccc21
inactive: HCT-15 colon 94.3% | HT29 colon 84% | SNB-75 CNS 100% | SNB-19 CNS 86.8% | U251 CNS 94.4% | PC-3 prostate 83.7% | SK-MEL-5 melanoma 88.7% | UACC-62 melanoma 73.3% | LOX IMVI melanoma 91.5% | SK-MEL-28 melanoma 106%

COc1ccc(/C=N\NC(=O)c2cnn(CC(O)c3ccccc3)c2N)cc1OCc1ccc(Cl)cc1 (stereo not given)
inactive: HCT-15 colon 70.5% | HT29 colon 90.6% | SNB-75 CNS 60.8% | SNB-19 CNS 68.2% | U251 CNS 60.6% | PC-3 prostate 63.6% | SK-MEL-5 melanoma 92.2% | UACC-62 melanoma 81.1% | LOX IMVI melanoma 54.6% | SK-MEL-28 melanoma 71.4%

CN(C)CC(=O)Nc1nc(-c2cccc(NS(=O)(=O)c3cccc4c(N(C)C)cccc34)c2)cs1
inactive: HCT-15 colon 75.8% | HT29 colon 94.3% | SNB-75 CNS 95.6% | SNB-19 CNS 88.8% | U251 CNS 83.4% | PC-3 prostate 72% | SK-MEL-5 melanoma 63.4% | UACC-62 melanoma 72.5% | LOX IMVI melanoma 95.3% | SK-MEL-28 melanoma 104%

NS(=O)(=O)c1ccc(Nc2nc(N/N=C/c3ccc4c(c3)OCO4)nc(Nc3ccccc3)n2)cc1
inactive: HCT-15 colon 82.7% | HT29 colon 40.2% | SNB-75 CNS 53.6% | SNB-19 CNS 55.8% | U251 CNS 55.4% | PC-3 prostate 59.1% | SK-MEL-5 melanoma 54.3% | UACC-62 melanoma 78.4% | LOX IMVI melanoma 26.7% | SK-MEL-28 melanoma 67.5%

O=C1Nc2ccc(F)cc2/C1=C\C(=O)c1ccc(NS(=O)(=O)c2ccccc2)cc1
inactive: HCT-15 colon 59.7% | HT29 colon 81% | SNB-75 CNS 76.1% | SNB-19 CNS 95.6% | U251 CNS 94.1% | PC-3 prostate 92% | SK-MEL-5 melanoma 97.3% | UACC-62 melanoma 77.7% | LOX IMVI melanoma 21.4% | SK-MEL-28 melanoma 105%

C=C(C)[C@@H]1CC[C@]2(COCCCNCCCN)CC[C@]3(C)[C@H](CC[C@@H]4[C@@]5(C)CC[C@H](O)C(C)(C)[C@@H]5CC[C@]43C)[C@@H]12
active: HCT-15 colon -78% | HT29 colon -62.6% | SNB-75 CNS -86.6% | SNB-19 CNS -91% | U251 CNS -73.4% | PC-3 prostate -74.4% | SK-MEL-5 melanoma -63.5% | UACC-62 melanoma -89.6% | LOX IMVI melanoma -80.7% | SK-MEL-28 melanoma -92.8%

C#Cc1cc(OC)c(C(=O)Nc2ccc(F)cc2C(=O)Nc2cccc(S(=O)(=O)C(F)(F)F)c2)cn1
inactive: SNB-19 CNS 17.6% | UACC-62 melanoma 18.8% | SK-MEL-28 melanoma 50%
active: HCT-15 colon -8.48% | HT29 colon -30.3% | SNB-75 CNS -80.4% | U251 CNS 0.45% | PC-3 prostate 4.89% | SK-MEL-5 melanoma -49% | LOX IMVI melanoma -82.1%

CC(=O)N1N=C(c2cc3ccccc3oc2=O)CC1c1cn(-c2ccccc2)nc1-c1ccc(C)cc1 (stereo not given)
inactive: HCT-15 colon 103% | HT29 colon 108% | SNB-75 CNS 90.7% | SNB-19 CNS 96% | U251 CNS 104% | PC-3 prostate 93% | SK-MEL-5 melanoma 101% | UACC-62 melanoma 95.2% | LOX IMVI melanoma 95.7% | SK-MEL-28 melanoma 106%

CCOC(=O)c1cccnc1Nc1ccc(NC(=O)Nc2ccc(Cl)c(C(F)(F)F)c2)cc1
inactive: HCT-15 colon 14.4% | HT29 colon 36.1% | SNB-75 CNS 106% | SNB-19 CNS 49.3% | U251 CNS 30.1% | SK-MEL-5 melanoma 67.8% | UACC-62 melanoma 45.4% | LOX IMVI melanoma 22.5% | SK-MEL-28 melanoma 43.7%
active: PC-3 prostate 7.22%

O=C1[C@H]2Cc3c([nH]c4ccccc34)[C@H](c3ccc(Cl)cc3)N2C(=O)CN1C1CCN(CC2CCCCC2)CC1
active: HT29 colon -21.9% | LOX IMVI melanoma -79.5%
inactive: HCT-15 colon 28.6% | SNB-75 CNS 41.4% | SNB-19 CNS 76% | U251 CNS 49.2% | PC-3 prostate 52.9% | SK-MEL-5 melanoma 37.8% | UACC-62 melanoma 93.4% | SK-MEL-28 melanoma 83.2%

COc1ccc(N2CCN(C3=C(Cl)C(=O)c4ncccc4C3=O)CC2)cc1
inactive: HCT-15 colon 17.1% | HT29 colon 87.3% | SNB-75 CNS 85.2% | SNB-19 CNS 94.7% | U251 CNS 90.9% | PC-3 prostate 68.1% | SK-MEL-5 melanoma 95% | UACC-62 melanoma 69.3% | LOX IMVI melanoma 21% | SK-MEL-28 melanoma 78.3%

Brc1cccc(-c2cc(-c3ccc4c(c3)OC=CO4)[nH]n2)c1
inactive: HCT-15 colon 21.1% | HT29 colon 14% | SNB-75 CNS 27.5% | SNB-19 CNS 48.6% | U251 CNS 29% | PC-3 prostate 54.1% | SK-MEL-5 melanoma 22.8% | UACC-62 melanoma 52.2% | LOX IMVI melanoma 45.6% | SK-MEL-28 melanoma 50%

O=C1Nc2cc(Cl)ccc2/C1=C\c1ccc(OCc2ccccc2)cc1
inactive: HCT-15 colon 95% | HT29 colon 105% | SNB-75 CNS 73.3% | SNB-19 CNS 103% | U251 CNS 104% | PC-3 prostate 88.2% | SK-MEL-5 melanoma 97.2% | UACC-62 melanoma 95.9% | LOX IMVI melanoma 92.7% | SK-MEL-28 melanoma 103%

NCCNC(=O)c1cccc(COc2ccccc2NC(=O)c2cc(Cl)c(Cl)[nH]2)c1
inactive: HCT-15 colon 94.3% | HT29 colon 109% | SNB-75 CNS 72.5% | SNB-19 CNS 96.9% | U251 CNS 88.7% | PC-3 prostate 102% | SK-MEL-5 melanoma 99.4% | UACC-62 melanoma 87.3% | LOX IMVI melanoma 81.5% | SK-MEL-28 melanoma 94.8%
